The values below come from the supplement of paper PMC7380943.

Counter-ions that a name gives are not always drawn.

The subject of assay [1] is CLZ3 (HCA2 human fibroblast dual HR-NHEJ reporter). Kind of assay: NHEJ repair efficiency (GFP+ cells) relative to control (log10 fold); higher = more non-homologous end joining. The settings on record: 5 µM; doxycycline 0.5 ug/mL.
The test system is the same in assay [2]. Kind of assay: HR repair efficiency (tdTomato+ cells) relative to control (log10 fold); higher = more homologous recombination. The settings on record: 5 µM; doxycycline 0.5 ug/mL.
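Wherever HR repair efficiency (tdTomato+ cells) relative to control is given: compound given one day before doxycycline, which switches on I-SceI endonuclease expression to create double-strand breaks within the integrated reporter.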
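Wherever NHEJ repair efficiency (GFP+ cells) relative to control is given: compound given one day ahead of doxycycline, which switches on I-SceI endonuclease to cut the chromosomally integrated reporter and create DSBs.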

With `COc1ccc([C@@H]2CC(=O)c3c(O)cc(O[C@@H]4O[C@H](CO[C@@H]5O[C@@H](C)[C@H](O)[C@@H](O)[C@H]5O)[C@@H](O)[C@H](O)[C@H]4O)cc3O2)cc1O` [Hesperidin], the “NHEJ repair efficiency (log10)” value in assay [1] was found to be 0.196. Further, in assay [2], the “HR repair efficiency (log10)” value came to 0.258.
For `c1ccc([C@H]2CN3CCSC3=N2)cc1` [Levamisole hydrochloride], in that order: 0.0656 and -0.0158.
For `O=C1Nc2ccccc2/C1=C1/Nc2ccccc2C1=O` [Indirubin], in that order: -0.0691 and -0.00679.
With `O=C1C[C@@H](c2ccc(O[C@@H]3O[C@H](CO)[C@@H](O)[C@H](O)[C@H]3O)cc2)Oc2cc(O)ccc21` [Liquiritin], the “NHEJ repair efficiency (log10)” value in assay [1] is -0.084. The “HR repair efficiency (log10)” value in assay [2] was -0.0906.
As for `COc1cc(-c2cc(=O)c3c(O)c(OC)c(O)cc3o2)ccc1O` [Jaceosidin], the “NHEJ repair efficiency (log10)” value in assay [1] was -0.028. In addition, in assay [2], the “HR repair efficiency (log10)” value is -0.105.
For `COc1ccc2ccc(=O)oc2c1CC=C(C)C` [Osthole], the “NHEJ repair efficiency (log10)” value in assay [1] was 0.0815. For the same compound, the “HR repair efficiency (log10)” value in assay [2] is -0.0645.
On to `C=C(C)[C@H](CC=C(C)C)Cc1c(O)cc(OC)c2c1O[C@H](c1ccc(O)cc1O)CC2=O` [Kurarinone], for which the “NHEJ repair efficiency (log10)” value in assay [1] stood at 0.0108. In addition, the “HR repair efficiency (log10)” value in assay [2] came out at 0.0158.
The like results for `CC(C)=CCc1c(-c2ccc(O)cc2O)oc2c3c(cc(O)c2c1=O)OC(C)(C)C=C3` [Morusin] were, in that order, 0.0648 and -0.298.
For `C[N+]1(C)CCCC1C(=O)O` (stereo not given) [Stachydrine Hydrochloride], in that order: -0.0485 and 0.12.
For `COc1cc(-c2oc3cc(O)cc(O)c3c(=O)c2O[C@@H]2O[C@H](CO)[C@@H](O)[C@H](O)[C@H]2O[C@@H]2O[C@@H](C)[C@H](O)[C@@H](O)[C@H]2O)ccc1O` [Isorhamnetin 3-O-Neohesperoside], in that order: -0.0528 and -0.0275.
